{
  "source": "PubChem BioAssay (Tox21)",
  "note": "Records with an inconclusive call do not appear. Entries that show only a call come without a potency. The source holds several records for some structures; these can differ, active in one and inactive in another. The source made the active and inactive calls. Unless noted, the call rests on the fitted dose curve.",
  "data": [
    {"tested_on": "not listed separately", "assay": "qHTS assay to identify small molecule antagonists of the sonic hedgehog signaling (Shh) pathway (AID 1259369); further: nearly all actives have a fitted effect of over 45% in size; further: potency means the concentration at half of the fitted maximal effect", "conditions": "NIH/3T3 Gli1-Luc reporter, Shh antagonist, luminescence 24 h; series mostly up to 92.4 µM; activity change, negative = inhibition: at the top concentration", "outline": "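Antagonist mode: compound added to 3T3 Gli1-Luc cells followed by conditioned-medium stimulation, 24 h at 37 C, 5% CO2. Inhibition taken as loss of Gli1-driven luciferase luminescence.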", "values": [
      {"smiles": "COc1ccc(OC(F)(F)F)cc1CN[C@H]1CCCN[C@H]1c1ccccc1", "Potency": "10.9 µM (active)"},
      {"smiles": "CCCC[P+](CCCC)(CCCC)CCCC", "activity change, negative = inhibition": "-39.1% (inactive)"},
      {"smiles": "Oc1ccccc1", "Potency": "inactive"},
      {"smiles": "CC/C(=C(\\c1ccccc1)c1ccc(OCCN(C)C)cc1)c1ccccc1", "Potency": "23.7 µM (active) [middle of 4 runs]"},
      {"smiles": "O=c1[nH]cc(F)c(=O)[nH]1", "Potency": "inactive"},
      {"smiles": "Nc1ccc(O)c([N+](=O)[O-])c1", "Potency": "13.5 µM (active)"},
      {"smiles": "CN1CCC[C@H]1c1cccnc1", "Potency": "inactive"},
      {"smiles": "NC(=O)n1c(O)c(C(=O)c2cccs2)c2cc(Cl)ccc21", "Potency": "10.6 µM (active)"},
      {"smiles": "OC[C@H]1O[C@H](O[C@]2(CCl)O[C@H](CCl)[C@@H](O)[C@@H]2O)[C@H](O)[C@@H](O)[C@H]1Cl", "Potency": "inactive"},
      {"smiles": "Cn1c(=O)c2c(ncn2C)n(C)c1=O", "Potency": "17.4 µM (active) and inactive"},
      {"smiles": "CC1(C)S[C@@H]2[C@H](NC(=O)[C@H](N)c3ccccc3)C(=O)N2[C@H]1C(=O)O", "Potency": "inactive"},
      {"smiles": "Nc1ccc2c(c1)CN1C(=O)c3ccccc3C1=N2", "activity change, negative = inhibition": "-44.1% [at 19 µM] (inactive)"},
      {"smiles": "F[B-](F)(F)F", "Potency": "inactive"},
      {"smiles": "O=C(Nc1ncc([N+](=O)[O-])s1)c1cccs1", "activity change, negative = inhibition": "-40.2% [at 42.5 µM] (inactive)"},
      {"smiles": "Cc1ccc(S(=O)(=O)O)cc1", "Potency": "inactive"},
      {"smiles": "CC(=O)C(=O)O", "Potency": "inactive"},
      {"smiles": "C/C=C/C=C/C(=O)O", "Potency": "inactive"},
      {"smiles": "COc1cccc(O)c1O", "Potency": "8.97 µM (active)"},
      {"smiles": "O=C1c2c(O)cccc2Cc2cccc(O)c21", "Potency": "inactive"},
      {"smiles": "CN[C@H]1CC[C@@H](c2ccc(Cl)c(Cl)c2)c2ccccc21", "Potency": "18.8 µM (active)"},
      {"smiles": "O=C1O[C@H]([C@@H](O)CO)C(O)=C1O", "Potency": "inactive"},
      {"smiles": "CCCCC(CC)C(=O)O", "note": "(configuration not stated)", "Potency": "inactive"},
      {"smiles": "C[C@](N)(Cc1ccc(O)c(O)c1)C(=O)O", "activity change, negative = inhibition": "2.13% [at 42.5 µM] (inactive)"},
      {"smiles": "COc1ccc(CN(CCN(C)C)c2ccccn2)cc1", "Potency": "inactive"},
      {"smiles": "CCN(Cc1c(F)cccc1Cl)c1c([N+](=O)[O-])cc(C(F)(F)F)cc1[N+](=O)[O-]", "activity change, negative = inhibition": "25.6% (inactive)"},
      {"smiles": "CC(O)(P(=O)(O)O)P(=O)(O)O", "Potency": "inactive"},
      {"smiles": "NS(=O)(=O)O", "Potency": "inactive"}
    ]},
    {"molecular_target": "Estrogen receptor beta (Homo sapiens) (UniProt Q92731)", "sequence (Q92731 whole entry, looked up)": "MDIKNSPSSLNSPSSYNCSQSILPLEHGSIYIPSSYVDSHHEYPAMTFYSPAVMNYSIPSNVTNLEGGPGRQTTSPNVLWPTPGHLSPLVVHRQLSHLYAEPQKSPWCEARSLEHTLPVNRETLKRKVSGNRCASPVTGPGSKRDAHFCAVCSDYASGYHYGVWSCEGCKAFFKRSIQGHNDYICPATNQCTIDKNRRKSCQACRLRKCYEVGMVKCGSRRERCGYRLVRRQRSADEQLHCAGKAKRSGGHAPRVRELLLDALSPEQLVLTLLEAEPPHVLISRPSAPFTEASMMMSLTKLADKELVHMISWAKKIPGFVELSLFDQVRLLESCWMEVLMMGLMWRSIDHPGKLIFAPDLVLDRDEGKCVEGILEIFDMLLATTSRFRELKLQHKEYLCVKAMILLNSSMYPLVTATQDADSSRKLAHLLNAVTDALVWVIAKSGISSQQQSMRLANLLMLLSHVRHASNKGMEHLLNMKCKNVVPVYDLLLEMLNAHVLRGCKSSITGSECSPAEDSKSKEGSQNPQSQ", "assay": "qHTS assay to identify small molecule agonists of the estrogen receptor beta (ER-beta) signaling pathway (AID 1259377; active means well fitted activation curve with a large enough effect in the signal ratio in the repeat runs, not every such curve was filed as active; the % refers to the signal ratio)", "conditions": "ER-beta-UAS-bla HEK293T, beta-lactamase FRET ratio, 16 h; series mostly up to 92.4 µM; activation: at the top concentration", "outline": "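Reporter cells (HEK293T, ER-beta-UAS-bla) receive compounds or DMSO after a 6 hr pre-incubation. They then incubate 16 hr at 37C/5% CO2, and fluorescence from LiveBLAzer B/G substrate is measured after 2 hours at room temperature.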", "values": [
      {"smiles": "C1CCC(C(CC2CCCCN2)C2CCCCC2)CC1", "note": "(configuration not stated)", "activation": "-9.96% [at 42.5 µM] (inactive)"},
      {"smiles": "O=c1[nH]cc(F)c(=O)[nH]1", "Potency": "inactive"},
      {"smiles": "OC[C@H]1O[C@H](O[C@]2(CCl)O[C@H](CCl)[C@@H](O)[C@@H]2O)[C@H](O)[C@@H](O)[C@H]1Cl", "Potency": "inactive"},
      {"smiles": "C/C=C/C=C/C(=O)O", "Potency": "inactive"},
      {"smiles": "NS(=O)(=O)O", "Potency": "inactive"}
    ]}
  ]
}
